Drawing on PubChem BioAssay AID778 (Sanford-Burnham Center for Chemical Genomics, 2007), this text covers inhibition for 97 compounds.

About 20,000 (21%) of roughly 96,000 compounds were called active. The list is a sample of the results. Unmarked numbers belong to inactive results.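 Rule for the calls: active = CYP2C19 inhibition above a set limit at 5 µM in the primary screen (cut at about 50% in these data); inactive = the rest.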

For this assay, the target named is Cytochrome P450 2C19 (Homo sapiens) (UniProt P33261). Description: blockers of cytochrome P450 2C19 activity – biochemical, luminescence, ADME assay, primary screen (AID 778).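 Note: plate controls were negative control wells for no effect and 2.5 mM tranylcypromine positive control for full effect.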 The conditions noted are these: CYP2C19 Supersomes, luciferin-H EGE luminescence, 30 min; at 5 µM; active compounds read high.
Chain of Cytochrome P450 2C19 (Homo sapiens) (P33261 whole entry, looked up): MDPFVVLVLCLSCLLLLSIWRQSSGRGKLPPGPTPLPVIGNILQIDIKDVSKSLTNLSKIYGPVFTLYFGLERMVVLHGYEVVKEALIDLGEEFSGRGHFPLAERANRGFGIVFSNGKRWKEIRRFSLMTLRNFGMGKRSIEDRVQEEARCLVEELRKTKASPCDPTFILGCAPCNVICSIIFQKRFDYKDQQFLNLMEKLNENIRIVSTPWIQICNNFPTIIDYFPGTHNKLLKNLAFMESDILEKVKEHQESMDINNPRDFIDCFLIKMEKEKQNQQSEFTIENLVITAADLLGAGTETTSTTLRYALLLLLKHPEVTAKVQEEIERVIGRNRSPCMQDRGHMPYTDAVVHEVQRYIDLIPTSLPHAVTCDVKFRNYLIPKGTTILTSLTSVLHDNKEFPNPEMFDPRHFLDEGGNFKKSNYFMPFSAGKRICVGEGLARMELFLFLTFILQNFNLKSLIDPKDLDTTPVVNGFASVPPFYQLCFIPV
Broadly, the inhibition is the relative decrease from the control value, in per cent. For the compound `O=[N+]([O-])c1ccc(N2CCN(S(=O)(=O)c3ccc4ccccc4c3)CC2)cc1NCc1ccco1`, the inhibition is 19.1%.

In the case of `COc1cc(OC)c(-n2c(C)cc(C=O)c2C)cc1Cl`, the inhibition is 93.2% (active).

`CCOC(=O)CSc1nc2c(sc(=S)n2CCc2ccccc2)c(=O)n1Cc1ccco1`: the inhibition is 20.9%.

Take `CCCS(=O)(=O)N1CCCC(C(=O)N2CCN(c3ccccc3)CC2)C1` (configuration not stated): the inhibition was -4.5%.

Consider `Cc1ccc(C(c2nnnn2CS(=O)(=O)c2ccc(C)cc2)N2CCC(C)CC2)cc1` (configuration not stated), for which the inhibition is 3.8%.

In the case of `CCCCN1C(=O)/C(=C2/C=CC=CN2C)SC1=S`, the inhibition was 30.2%.

Turning to `CCCS(=O)(=O)N1CCCC(C(=O)NCc2ccco2)C1` (configuration not stated), the inhibition was -10.8%.

Take `CCOC(=O)c1sc(NC(=O)c2cc(S(=O)(=O)N3CCOCC3)ccc2C)nc1C`: the inhibition was 35.4%.

As for `O=C(NC1CCCCC1)C1c2ccccc2C(=O)N1Cc1ccco1` (configuration not stated), the inhibition is 12.4%.

With `COC(=O)c1[nH]c2ccc(Br)cc2c1NC(=O)Oc1ccccc1`, the inhibition was 7.3%.

`CC(=O)c1cc(C#N)c(SCC(=O)C(C)(C)C)nc1C`: the inhibition was 34.4%.

Take `CCn1cc(C(=O)N2CCN(Cc3ccc4c(c3)OCO4)CC2)c2cc(OC)c(OC)cc2c1=O`: the inhibition was 29.5%.

For `Cc1cc(C=O)c(C)n1-c1ccc(NC2CCCCC2)c([N+](=O)[O-])c1`, the inhibition was -2.5%.

As to `O=C(C1CC1)N1CCN=C1SCc1ccc(Cl)cc1`, the inhibition is 98.5% (active).

For the compound `CCN1CCCC1CNC(=O)c1cc2c(=O)n(C)c3ccccc3c2n1C` (configuration not stated), the inhibition is -9.3%.

Consider `Cc1ccc(N2C(=O)CC(NCc3ccc4c(c3)OCO4)C2=O)cc1Cl` (configuration not stated), for which the inhibition was 85% (active).

For `CCN(CC)S(=O)(=O)c1ccc(N(C)Cc2ccc(C(F)(F)F)cc2)nc1`, the inhibition was 85.1% (active).

For the compound `COC(=O)C1C(=O)NCC1c1ccc(OC)cc1` (configuration not stated), the inhibition is 13.7%.

Take `CCc1cccc2c(C=C(C#N)C#N)cn(CC(=O)N3CCCCC3)c12`: the inhibition is -0.7%.

In the case of `Cc1ccc(-c2noc(CC(c3ccccc3)c3ccccc3)n2)cc1`, the inhibition was 19.9%.

As to `CC(=O)c1sc2nc(SCC(=O)N3CCCCC3)[nH]c(=O)c2c1C`, the inhibition is 15.5%.

For `O=C(NCc1ccco1)C1CCCN(S(=O)(=O)c2cnc[nH]2)C1` (configuration not stated), the inhibition is 55.3% (active).

On to `O=C(CN1C(=O)C2C3C=CC(C3)C2C1=O)NCC1COc2ccccc2O1` (configuration not stated), for which the inhibition was 0.4%.

`CCOc1ccc(NC(=O)CC2NCCNC2=O)cc1` (configuration not stated): the inhibition was 1.1%.

On to `CCC(=O)Nc1ccc(C(=O)Nc2cccc(OC)c2)cc1`, for which the inhibition was -0.7%.

In the case of `Cc1nc2ccccc2c2oc(C(=O)NCC3CCCO3)cc12` (configuration not stated), the inhibition was -8.4%.

On to `N/C(Cc1ccc([N+](=O)[O-])cc1)=N\OC(=O)COc1ccc2ccccc2c1`, for which the inhibition was 4.3%.

With `Cc1nn(-c2ccccc2)c2sc(C(=O)N(Cc3ccco3)C(C)C(=O)NC(C)(C)C)cc12` (configuration not stated), the inhibition is 33.9%.

`O=c1ccc2cc(S(=O)(=O)N3CCN(c4ccccc4)CC3)ccc2o1`: the inhibition is 1.3%.

As to `Cc1cc(C)cc(OCc2nnc(SCC(=O)OC3CCCCC3)o2)c1`, the inhibition is 4.2%.

As for `O=C(CN1CCOCC1)N1CCCc2c1c(=O)oc1ccc(OCc3ccccc3)cc21`, the inhibition is 29.5%.

On to `Cc1ccc(SC(=O)COc2ccc(C)c(C)c2)cc1`, for which the inhibition is 1.6%.

Regarding `COc1ccccc1N1CCN(Cc2nnnn2CCc2ccccc2)CC1`, the inhibition was 75.4% (active).

With `O=C(NCN1CCN(CCO)CC1)c1cnccn1`, the inhibition was -8.6%.

In the case of `CCOC(=O)Cn1c(CN(Cc2ccccc2)Cc2ccccc2)nc2c1c(=O)[nH]c(=O)n2C`, the inhibition is 16.4%.

With `O=C(c1ccccc1Oc1ccccc1)N1CCN(c2ccc(F)cc2)CC1`, the inhibition was 87.1% (active).

As to `O=C(NCc1ccco1)C1(c2ccc(Cl)cc2)CCCC1`, the inhibition was 39.8%.

As to `CON(C)S(=O)(=O)c1ccc2c(c1)NC(=O)C1CCCN21` (configuration not stated), the inhibition was 4.3%.

In the case of `CC(=O)NS(=O)(=O)c1ccccc1`, the inhibition is 4.6%.

As to `COc1ccc(NC(=O)Cn2c(=O)n(Cc3ccco3)c(=O)c3ccccc32)cc1`, the inhibition is 15.9%.

Take `CCOC(=O)c1cnc(SCC(=O)Nc2cccc(OC)c2)nc1N`: the inhibition is -12.1%.

For the compound `CCOc1ccc2nc(NC(=O)CSc3nc4c(c(=O)n(C)c(=O)n4C)n3CC)sc2c1`, the inhibition was 32.4%.

With `Cc1cccc(COc2ccccc2/C=N/Nc2ccc([N+](=O)[O-])cc2)c1`, the inhibition is 16.5%.

Turning to `CC1=NN(Cc2ccccc2)C(=O)/C1=C/c1ccc(N(C)C)cc1`, the inhibition is 10.1%.

As for `CN1CCc2c(sc3c2c(NCc2ccco2)nc2nnnn23)C1`, the inhibition is 37.8%.

For the compound `CCCNS(=O)(=O)c1ccc(CCC(=O)NCc2cccnc2)cc1`, the inhibition is 22.4%.

On to `C=CCN1C(=O)C(O)(CC(=O)c2ccc(Cl)cc2)c2ccccc21` (configuration not stated), for which the inhibition was 89.1% (active).

With `Cc1cc(C)nc(SC(C)C(=O)N/N=C/c2cccs2)n1` (configuration not stated), the inhibition is 20.8%.

On to `CCCC(=O)Nc1ccc2c(c1)nc1n2CCSC1`, for which the inhibition is -2.8%.

Turning to `O=C(NC1(C(F)(F)F)N=C2SCCN2C1=O)c1ccco1` (configuration not stated), the inhibition was -15.5%.

Take `Cc1cccc(NC(=O)Nc2cccc(Oc3c(F)c(F)c(F)c(F)c3F)c2)c1`: the inhibition is 0.7%.

Regarding `COc1ccc(NC(=O)Cn2nnc(C(=O)NCCc3ccc(OC)c(OC)c3)c2N)cc1`, the inhibition is 4.1%.

As for `Cc1ccc(C(=O)CSc2nc3ccccc3c(=O)n2N)o1`, the inhibition was 33.5%.

For `COc1ccc(N=Cc2c(O)[nH]c3ccccc23)cc1OC`, the inhibition is 32.9%.

For `CCN(CCCNC(=O)C1CCN(S(=O)(=O)c2cnc[nH]2)CC1)c1ccccc1`, the inhibition is 70.9% (active).

Consider `CC(=O)Nc1nonc1-c1nc2ccccc2n1Cc1ccccn1`, for which the inhibition was -7.6%.

For the compound `O=S(=O)(c1cccc2nonc12)N1CCN(c2cccc(Cl)c2)CC1`, the inhibition is 1.5%.

Turning to `O=C(/C=C/c1cccs1)c1cc(Cl)ccc1OC(=O)N1CCOCC1`, the inhibition is 90.6% (active).

`CCOC(=O)c1sc(NC(=O)CSc2ncccn2)c(C#N)c1C`: the inhibition is 6.5%.

For the compound `O=C1CCC(=O)N1CCOP1(=O)COc2ccccc2OC1`, the inhibition is -14.7%.

Regarding `Cc1cc(C(=O)N2CCN(c3ccccn3)CC2)c(C)o1`, the inhibition is 56.8% (active).

As for `O=C(CSc1ncn[nH]1)Nc1ccnc2ccccc12`, the inhibition is 27.1%.

As for `COc1ccccc1NC(=O)C1=C(C)Nc2nnnn2C1c1cccc(Br)c1` (configuration not stated), the inhibition is 37.1%.

For `CCOC(=O)CCC(=O)OCC(=O)NC(C)C1CC2CCC1C2` (configuration not stated), the inhibition was 10.6%.

On to `COc1ccc(C(=O)CSc2n[nH]c(N)n2)cc1`, for which the inhibition was 4.5%.

With `CC1(C)CC(=O)C(C=NCCC2=CCCCC2)=C(O)C1`, the inhibition was 9.5%.

On to `O=C(Cn1nnc2ccccc2c1=O)Nc1cc(C(F)(F)F)ccc1N1CCOCC1`, for which the inhibition was 31%.

For `CCOC(=O)c1c(NC(=O)CCC(=O)NCc2ccco2)sc2c1CCCC2`, the inhibition is 10.1%.

With `C#CCSc1nnc(-c2sc3ccccc3c2Cl)o1`, the inhibition is 25.2%.

With `COCCN(CC(=O)Nc1ccccc1C)S(=O)(=O)c1ccc(S(=O)(=O)N2CCCC2)cc1`, the inhibition is 5.4%.

Regarding `COc1cc(OC)c(C(=O)NC2CCCCCC2)cc1OC`, the inhibition is 43.7%.

On to `CS(=O)(=O)N(CC(O)Cn1c2ccccc2c2ccccc21)c1cccc2ccccc12` (configuration not stated), for which the inhibition was 77% (active).

As for `O=C(CCNS(=O)(=O)c1ccccc1C(F)(F)F)NCc1ccc2c(c1)OCO2`, the inhibition was 84.6% (active).

In the case of `NC(=O)c1ccsc1NC(=O)c1ccco1`, the inhibition is 38.9%.

Take `CCC1(C)Cc2c(sc3nc(SC)nc(N)c23)CO1` (configuration not stated): the inhibition was 80.9% (active).

Turning to `CCN(CC)C(=O)CN(c1cccc(OC)c1)S(=O)(=O)c1ccc(C)cc1`, the inhibition is 64.9% (active).

With `O=C(c1ccco1)N1CCN(C(=O)C2CC(c3ccc(Cl)c(Cl)c3)=NO2)CC1` (configuration not stated), the inhibition was 53.8% (active).

Turning to `Cc1cn(COC/C=C/c2ccccc2)c(=O)[nH]c1=O`, the inhibition was 24.1%.

On to `Cc1ccc(C(=O)N2CCN(C3CCCCC3)CC2)s1`, for which the inhibition was 52.8% (active).

On to `CC(C)NC(=O)C(=O)NCCN1CCN(S(=O)(=O)c2ccc(Cl)cc2)CC1`, for which the inhibition is 7.4%.

Regarding `CCC1=C/C(=C\c2ccc3c(c2)OCO3)C(=O)S1`, the inhibition was 43.8%.

Take `COc1ccc(CNC(=O)c2c(C)cc(=O)oc2C)cc1OC`: the inhibition is 5.4%.

Regarding `Cc1ccc(N(CC(O)CN2CCCC2)S(=O)(=O)c2ccccc2)cc1` (configuration not stated), the inhibition is 16.8%.

Regarding `O=C(CSc1nnc(-c2ccccn2)n1-c1ccccc1)Nc1ccc2c(c1)OCO2`, the inhibition is 5%.

For the compound `CCCCNC(=O)c1ccccc1NC(=O)c1ccccc1N(C)S(C)(=O)=O`, the inhibition was 14.4%.

Regarding `CCCn1c(C(O)c2cc(OC)ccc2OC)nc2ccccc21` (configuration not stated), the inhibition is 74.3% (active).

Take `O=C(c1ccco1)N1CCN(C(=O)c2ccc(COc3ccc(F)cc3)o2)CC1`: the inhibition is 25.1%.

As to `CCOC(=O)N1CCC(NC(=O)Cc2cn(C)c3ccccc23)CC1`, the inhibition was -8.8%.

For the compound `Cc1cnc(NC(=O)CSc2nnc(-c3ccc(Cl)cc3Cl)n2N)s1`, the inhibition is 23.2%.

With `Cn1nnnc1SCC(=O)Nc1ccccc1C(=O)NC1CC1`, the inhibition was -4.1%.

Regarding `COC(=O)c1sc(=S)n(-c2ccccc2)c1N`, the inhibition is 17.4%.

Take `CCn1cc(C(=O)N/N=C(/C)c2ccc(F)cc2)c(=O)c2cc(F)c(N3CCCC3)cc21`: the inhibition is 39.5%.

Turning to `Cc1ccc(S(=O)(=O)NCC(=O)N2CCN(c3ccccn3)CC2)cc1`, the inhibition is -1.8%.

For the compound `CCOC(=O)c1cccc(NC(=O)CCc2c(C)nc3ncnn3c2C)c1`, the inhibition was 2.3%.

For the compound `COCCn1c(CN(Cc2ccccc2)Cc2ccccc2)nc2c1c(=O)n(C)c(=O)n2C`, the inhibition was 76.4% (active).

Regarding `Cc1noc(C)c1C(=O)NC(C)c1ccc2c(c1)OCO2` (configuration not stated), the inhibition is 64.5% (active).

For the compound `O=[N+]([O-])c1cccc(-c2nnc3c4ccccc4c4ccccc4n23)c1`, the inhibition is 5%.
